Activity calls are given as the source filed them.

Composite z-score and z-score data for 17 compounds are collected here from PubChem BioAssay.

Experiment [1] concerns PRMT1 (protein arginine N-methyltransferase 1). As to the kind of experiment: PRMT1 binders on small-molecule microarrays, primary screen, biochemical, small-molecule microarray, 635 nm fluorescence (AID 1088).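 Note: binding of Prmt1 protein to compounds spotted on small-molecule microarray slides.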 The conditions noted are these: small-molecule microarray binding, higher = more signal.
A short description of experiment [2]: yeast growth modulation, basal conditions, primary screen, YJM789 clinical isolate, OD600, 24 h (AID 1089).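 Note: growth of clinical yeast isolate S. cerevisiae YJM 789 seeded 1000 cells per well; test concentration not given here.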 The conditions noted are these: S. cerevisiae YJM789 growth, higher = more signal, called active from +8 up or from −8 down.
Experiment [3] is described as follows: fission yeast growth modulation, primary screen, strain 972, OD600, 24 h, no modulator (AID 1090).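 Note: basal condition with compound alone and no growth modifier present; test concentration not given here.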 The conditions noted are these: S. pombe 972 growth, higher = more signal, called active from +8 up or from −8 down.
Experiment [4] in a line: S. cerevisiae growth modulation with rapamycin, primary screen, strain BY4716, OD600, 96 h (AID 1091). Note: test concentration not given here. The conditions noted are these: higher = more signal, called active from +8 up or from −8 down.
Experiment [5] concerns the target Torsin-1A-interacting protein 2 (Homo sapiens) (UniProt Q8NFQ8). As to the kind of experiment: LULL1 binders on small-molecule microarray, primary screen, cell lysate, human LULL1 lysate, 635/667 nm fluorescence (AID 1092).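 Note: probe is lysate of COS7 cells overexpressing human LULL1; score merges per-feature 667 nm fluorescence with signal-to-noise.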 The conditions noted are these: hLULL1 lysate binding, 635 nm fluorescence, higher = more signal.
Experiment [6] is described as follows: E. coli growth modulation, two-sided OD650, primary screen, E. coli filamentation project, strain DRC41, 24 h (AID 1093).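 Note: MC1000 strain lacking acrAB efflux and sulA so SOS filamentation is blocked; test concentration not given here.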 The conditions noted are these: OD650, 24 h, higher = more signal, called active from +8 up or from −8 down.
Experiment [7] is described as follows: small-molecule microarray binders of probe aLefty2, primary screen, biochemical, biotinylated probe, 635/667 nm fluorescence (AID 1094).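 Note: score merges spot fluorescence near 667 nm with spot signal-to-noise ratio.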 The conditions noted are these: higher = more signal.
Experiment [8] deals with Noggin (protein binding on small-molecule microarray). As to the kind of experiment: Noggin binders on small-molecule microarray, primary screen, biochemical, 635/667 nm fluorescence (AID 1095).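 Note: score merges 667 nm feature fluorescence with signal to noise over triplicate slides.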 The conditions noted are these: 635 nm fluorescence, higher = more signal.
Experiment [9] has as its target Neurogenic locus notch homolog protein 3 (Homo sapiens) (UniProt Q9UM47). Put plainly: NOTCH3 binders on small-molecule microarray, primary screen, biochemical, 635/667 nm fluorescence (AID 1096). The conditions noted are these: NOTCH3 binding, 635 nm fluorescence, higher = more signal.
Experiment [10] in a line: small-molecule microarray binders of probe aEGFR, primary screen, biochemical, biotinylated probe, 635/667 nm fluorescence (AID 1097).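 Note: probe is a biotinylated anti-EGFR antibody binding compounds printed on slides; score combines fluorescence near 667 nm and signal to noise of each spot.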 The conditions noted are these: higher = more signal.

Chain of Neurogenic locus notch homolog protein 3 (Homo sapiens) (Q9UM47 whole entry, looked up): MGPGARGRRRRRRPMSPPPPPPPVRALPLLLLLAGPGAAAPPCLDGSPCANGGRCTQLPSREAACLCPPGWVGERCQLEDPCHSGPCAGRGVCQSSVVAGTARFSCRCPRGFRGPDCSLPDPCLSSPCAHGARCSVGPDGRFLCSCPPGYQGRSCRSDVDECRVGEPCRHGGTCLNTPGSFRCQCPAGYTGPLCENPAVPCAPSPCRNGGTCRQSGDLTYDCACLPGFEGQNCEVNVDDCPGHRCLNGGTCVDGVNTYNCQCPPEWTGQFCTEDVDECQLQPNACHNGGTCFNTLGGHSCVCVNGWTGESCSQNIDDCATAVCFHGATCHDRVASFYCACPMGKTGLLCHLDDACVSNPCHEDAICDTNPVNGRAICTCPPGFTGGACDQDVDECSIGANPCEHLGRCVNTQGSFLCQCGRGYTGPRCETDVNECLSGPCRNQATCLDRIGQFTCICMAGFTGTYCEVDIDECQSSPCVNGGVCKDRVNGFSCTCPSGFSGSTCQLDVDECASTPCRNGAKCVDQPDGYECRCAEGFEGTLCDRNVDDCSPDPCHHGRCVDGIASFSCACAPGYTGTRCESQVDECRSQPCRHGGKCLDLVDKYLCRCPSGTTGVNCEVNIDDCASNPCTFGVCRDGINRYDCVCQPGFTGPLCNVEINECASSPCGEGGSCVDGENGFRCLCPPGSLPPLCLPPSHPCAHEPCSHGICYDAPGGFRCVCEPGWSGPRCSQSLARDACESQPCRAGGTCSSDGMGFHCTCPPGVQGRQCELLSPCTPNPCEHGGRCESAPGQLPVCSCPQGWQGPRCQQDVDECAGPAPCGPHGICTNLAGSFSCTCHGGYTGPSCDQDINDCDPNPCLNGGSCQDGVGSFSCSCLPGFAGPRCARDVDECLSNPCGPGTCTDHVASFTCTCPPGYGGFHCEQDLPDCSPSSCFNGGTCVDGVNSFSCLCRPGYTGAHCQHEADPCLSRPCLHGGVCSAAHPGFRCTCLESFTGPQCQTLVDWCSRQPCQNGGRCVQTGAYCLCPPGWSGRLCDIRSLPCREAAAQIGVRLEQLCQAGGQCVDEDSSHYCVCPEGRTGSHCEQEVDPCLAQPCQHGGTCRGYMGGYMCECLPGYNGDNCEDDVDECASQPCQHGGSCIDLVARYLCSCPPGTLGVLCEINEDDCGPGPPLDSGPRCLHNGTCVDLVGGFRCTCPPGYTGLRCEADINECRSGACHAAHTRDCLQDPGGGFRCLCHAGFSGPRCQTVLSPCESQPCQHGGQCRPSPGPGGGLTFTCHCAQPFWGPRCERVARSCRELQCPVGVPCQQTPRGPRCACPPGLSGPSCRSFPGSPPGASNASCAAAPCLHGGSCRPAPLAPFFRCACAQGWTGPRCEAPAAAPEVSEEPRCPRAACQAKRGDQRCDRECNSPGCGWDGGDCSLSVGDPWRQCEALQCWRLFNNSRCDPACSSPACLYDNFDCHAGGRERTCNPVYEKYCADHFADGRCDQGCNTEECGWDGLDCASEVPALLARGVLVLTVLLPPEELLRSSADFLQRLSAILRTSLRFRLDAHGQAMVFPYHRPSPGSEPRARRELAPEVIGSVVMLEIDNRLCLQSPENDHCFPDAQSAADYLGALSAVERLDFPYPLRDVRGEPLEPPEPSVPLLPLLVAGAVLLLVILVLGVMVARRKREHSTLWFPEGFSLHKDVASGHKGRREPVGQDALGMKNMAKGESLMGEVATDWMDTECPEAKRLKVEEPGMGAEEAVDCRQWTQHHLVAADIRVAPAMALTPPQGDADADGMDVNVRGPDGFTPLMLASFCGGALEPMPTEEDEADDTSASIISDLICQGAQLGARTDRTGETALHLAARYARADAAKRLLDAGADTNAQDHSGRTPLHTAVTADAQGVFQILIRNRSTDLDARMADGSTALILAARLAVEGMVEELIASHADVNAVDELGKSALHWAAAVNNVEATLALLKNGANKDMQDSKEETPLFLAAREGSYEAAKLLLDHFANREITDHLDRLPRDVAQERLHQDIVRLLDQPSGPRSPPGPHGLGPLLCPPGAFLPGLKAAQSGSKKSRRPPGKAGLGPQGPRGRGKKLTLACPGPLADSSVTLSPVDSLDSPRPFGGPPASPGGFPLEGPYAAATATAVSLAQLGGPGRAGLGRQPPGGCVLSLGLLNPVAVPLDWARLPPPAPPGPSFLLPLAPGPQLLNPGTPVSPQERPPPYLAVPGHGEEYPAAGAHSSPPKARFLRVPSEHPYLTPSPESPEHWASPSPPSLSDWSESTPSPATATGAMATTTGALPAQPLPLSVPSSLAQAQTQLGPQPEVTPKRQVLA
Chain of Torsin-1A-interacting protein 2 (Homo sapiens) (Q8NFQ8 whole entry, looked up): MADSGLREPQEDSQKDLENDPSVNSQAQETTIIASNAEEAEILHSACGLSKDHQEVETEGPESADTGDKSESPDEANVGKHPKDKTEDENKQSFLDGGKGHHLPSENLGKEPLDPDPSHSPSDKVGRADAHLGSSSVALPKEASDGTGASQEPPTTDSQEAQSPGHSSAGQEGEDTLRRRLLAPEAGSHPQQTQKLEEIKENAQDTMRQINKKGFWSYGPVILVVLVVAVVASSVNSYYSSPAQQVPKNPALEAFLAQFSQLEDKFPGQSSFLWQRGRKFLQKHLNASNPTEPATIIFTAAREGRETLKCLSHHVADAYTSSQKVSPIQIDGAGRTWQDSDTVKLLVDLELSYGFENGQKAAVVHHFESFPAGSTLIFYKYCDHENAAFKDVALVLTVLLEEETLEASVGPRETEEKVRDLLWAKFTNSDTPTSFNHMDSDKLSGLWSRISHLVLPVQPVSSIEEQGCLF

With `O=C1O[C@@H](c2ccccc2)[C@@H](c2ccccc2)N2[C@@H](c3ccc(O)cc3)[C@]3(C(=O)Nc4ccc(C#CCCO)cc43)[C@@H](C(=O)N3CCN(c4ncccn4)CC3)[C@H]12`, the composite z-score in experiment [1] is 1.54; in experiment [5], 1.04; in [7], -0.698; in experiment [8] it was 1.74; in [9], 1.09; in experiment [10] it was -0.257. The z-score was 2.72 (inactive) in experiment [2], 2 (inactive) in experiment [3], 6.45 (inactive) in experiment [4] and 2.07 (inactive) in [6].

Turning to `CCCCC(CC)C(O)C1C=CC2C(=O)N(C)C(=O)C2N1Nc1ccccc1` (stereo not given), the composite z-score in [1] is 1.36; in [5] it was 2.87; in experiment [7] it was -0.121; in [8] it was 0.123; in experiment [9], 1.03; in experiment [10], -0.154. In addition, the z-score in experiment [2] was 0.307 (inactive); in [3], -0.592 (inactive); in experiment [4], 0.695 (inactive); in experiment [6], -0.931 (inactive).

Take `CCOC(=O)C1=C[C@@H](C(C)C)N(S(=O)(=O)c2ccc(C)cc2)[C@H]1c1ccc(C(F)(F)F)cc1`: the composite z-score in [1] is 1.35; in [5], 3.17; in experiment [7], 0.127; in experiment [8], 0.745; in [9] it was 1.05; in experiment [10], -0.0122. Besides, the z-score in [2] was 1.43 (inactive); in experiment [3], 1.5 (inactive); in experiment [4] it was 2.08 (inactive); in experiment [6], -0.961 (inactive).

Regarding `COC(=O)[C@@]1(Cc2ccc(OC)cc2)[C@H]2c3cc(C(=O)N4CCCC4)n(CCc4c[nH]c5ccc(O)cc45)c3C[C@H]2CN1C(=O)c1ccccc1`, the composite z-score in experiment [1] is 0.66; in experiment [5], 3.16; in experiment [7], 0.379; in [8], -0.0208; in [9], 1.12; in experiment [10], 0.262. The z-score in experiment [2] is 0.277 (inactive); in experiment [3], 1.16 (inactive); in [4], 0.687 (inactive); in experiment [6], 0.573 (inactive).

For the compound `COc1ccc([Si](C)(C)[C@@H]2[C@@H](CC(=O)N(CCO)Cc3ccccc3)O[C@]3(C(=O)N(Cc4cccc(N5CCCCC5=O)c4)c4ccccc43)[C@H]2C)cc1`, the composite z-score in [1] was 1.42; in experiment [5], 2.38; in [7] it was 0.232; in [8] it was 1.45; in experiment [9] it was 0.948; in experiment [10] it was -0.151. The z-score was 1.42 (inactive) in experiment [2], -0.0344 (inactive) in experiment [3], 3.5 (inactive) in experiment [4] and 1.02 (inactive) in experiment [6].

Consider `C=CC[C@@H](OC(=O)Nc1ccc(SC)cc1)c1ccc(O)c(F)c1`, for which the composite z-score in [1] is 0.803; in [5], 0.724; in experiment [7], 0.0276; in [8], 0.713; in experiment [9], -0.0238; in experiment [10] it was -0.105. The z-score was -21.2 (active) in experiment [2], -19.9 (active) in experiment [3], -0.545 (inactive) in [4] and 1.81 (inactive) in experiment [6].

On to `C=CCC(OC(C)=O)[C@@H]1[C@@H](N(Cc2cccc3ccccc23)C(=O)Cc2ccc(OC)cc2)c2cc(OCCCO)ccc2N1C(=O)c1ccc(-c2ccccc2)cc1` (stereo not given in full), for which the composite z-score was 0.328 in [1]; 1.1 in [5]; -0.206 in [7]; -0.424 in experiment [8]; 0.0523 in [9]; -0.19 in experiment [10]. The z-score is 0.0338 (inactive) in [2], 0.402 (inactive) in experiment [3], -0.962 (inactive) in experiment [4] and -0.373 (inactive) in experiment [6].

Regarding `CCC#CCN(Cc1ccccc1Br)[C@H](/C=C/C1CC1)[C@@H](O)Cc1ccccc1`, the composite z-score is -0.134 in experiment [1]; -0.783 in experiment [5]; 0.208 in experiment [7]; -0.679 in experiment [8]; -0.838 in [9]; -0.18 in [10]. In addition, the z-score in experiment [2] is -2.3 (inactive); in [3], -1.55 (inactive); in experiment [4] it was -1.72 (inactive); in experiment [6], 1.35 (inactive).

On to `COc1ccc(C#Cc2ccc3c(c2)[C@]2(C(=O)N3)[C@H](C(=O)O)[C@H]3C(=O)O[C@H](c4ccccc4)[C@H](c4ccccc4)N3[C@@H]2c2ccc(O)cc2)cc1`, for which the composite z-score in experiment [1] is 0.789; in [5] it was 1.98; in experiment [7], -0.0042; in experiment [8], -0.654; in [9], -0.468; in [10] it was -0.0758. Also, the z-score was 1.26 (inactive) in experiment [2], -0.813 (inactive) in experiment [3], 0.0118 (inactive) in experiment [4] and 0.781 (inactive) in experiment [6].

For `CC(C)N1C(=O)c2ccccc2[C@@H](C(=O)NCCN2CCOCC2)[C@@H]1c1ccc(CO)cc1`, the composite z-score in [1] was -1.01; in [5], 0.518; in [7] it was -0.0613; in experiment [8], -0.465; in experiment [9], -0.616; in [10], -0.212. Further, the z-score in experiment [2] was 0.696 (inactive); in experiment [3], 0.098 (inactive); in experiment [4], 0.673 (inactive); in experiment [6] it was -0.589 (inactive).

On to `CCOC(=O)C[C@H]1[C@H](OC(=O)c2ccccc2-c2ccccc2)[C@@H](NC(=O)c2ccc3ccccc3n2)c2cc(OCCCO)ccc2N1C(=O)Cc1ccc(OC)cc1`, for which the composite z-score is 0.115 in experiment [1]; 0.346 in experiment [5]; -0.111 in [7]; 0.287 in [8]; 0.384 in [9]; -0.12 in experiment [10]. In addition, the z-score was 0.59 (inactive) in experiment [2], -0.167 (inactive) in experiment [3], -0.0843 (inactive) in experiment [4] and -0.776 (inactive) in experiment [6].

For `C#CCN([C@@H](Cc1ccccc1)C(=O)OC)[C@@H](/C=C/C1CC1)[C@H](O)Cc1ccccc1`, the composite z-score in [1] is -0.59; in experiment [5], 0.209; in experiment [7], -0.0051; in experiment [8], 0.0503; in [9], -0.525; in [10], -0.307. The z-score is -0.464 (inactive) in experiment [2], -1.22 (inactive) in experiment [3], -0.0898 (inactive) in experiment [4] and -0.807 (inactive) in experiment [6].

`COc1ccc([Si](C)(C)[C@H]2[C@H](CC(=O)N3CCC[C@H]3CO)O[C@@]3(C(=O)N(Cc4ccc(N5CCOC5=O)cc4)c4ccccc43)[C@@H]2C)cc1`: the composite z-score was 1.56 in experiment [1]; 2.31 in experiment [5]; -0.0063 in experiment [7]; 1.32 in [8]; 1.11 in experiment [9]; -0.0409 in experiment [10]. In addition, the z-score in experiment [2] was -0.546 (inactive); in experiment [3] it was 0.0871 (inactive); in experiment [4], -0.38 (inactive); in experiment [6], 1.08 (inactive).

For `CC[C@@H]1C=C(C(=O)O)[C@H](c2ccc(C#N)cc2)N1S(=O)(=O)c1ccc(C)cc1`, the composite z-score in [1] is 0.799; in [5], 3.47; in [7], 0.283; in experiment [8] it was -0.911; in experiment [9], 0.314; in experiment [10], 0.122. Further, the z-score in experiment [2] is -0.407 (inactive); in experiment [3] it was -0.185 (inactive); in experiment [4], -0.104 (inactive); in experiment [6], 0.405 (inactive).

Take `C=C(COC)C(=O)CC[C@@H](OC(C)=O)c1cccc(OCCO)c1`: the composite z-score in [1] was -0.352; in experiment [5], -0.329; in experiment [7], -0.116; in experiment [8], -0.0606; in experiment [9], -0.132; in experiment [10] it was -0.211. For the same compound, the z-score in [2] is 1.01 (inactive); in [3], -0.953 (inactive); in [4] it was 0.962 (inactive); in experiment [6] it was 0.302 (inactive).

For the compound `COC(=O)C1=CC(CCCO)=CC(c2cccs2)N(Cc2cccc(OC(F)(F)F)c2)C=C1C(=O)OC` (stereo not given), the composite z-score worked out at 1.57 in experiment [1]; 3.28 in [5]; 0.0922 in experiment [7]; 0.143 in experiment [8]; 1.04 in [9]; 0.679 in experiment [10]. For the same compound, the z-score in experiment [2] is -1.07 (inactive); in experiment [3], -1.2 (inactive); in experiment [4], -1.45 (inactive); in experiment [6] it was 0.313 (inactive).

With `NC(=O)NCC#Cc1ccc2c(c1)[C@]1(C(=O)N2)[C@H](c2ccccc2OCCO)N2[C@H](c3ccccc3)[C@H](c3ccccc3)OC(=O)[C@H]2[C@@H]1C(=O)O`, the composite z-score is 0.507 in experiment [1]; 1.31 in experiment [5]; -0.0201 in [7]; 0.192 in experiment [8]; -0.199 in experiment [9]; -0.185 in experiment [10]. Further, the z-score in experiment [2] is 0.798 (inactive); in experiment [3], -0.602 (inactive); in [4], -0.675 (inactive); in [6], 1.4 (inactive).
